{"source": "PubChem BioAssay AID1259415", "about": "(National Center for Advancing Translational Sciences (NCATS), 2018)", "note": "About 18,000 (4.4%) of roughly 410,000 compounds were called active. Not shown: some 7% with an inconclusive outcome. The entries come from a sample that favours actives as a whole. Unmarked numbers belong to inactive results. Rule as the data show it: active = activity change below about -60%; inconclusive = no clear call, values can overlap the other calls; inactive = above about -39%. % is scaled to controls: 0 for no effect and ±100 for the full control effect."}
{"experiment": "qHTS Assay for inhibitors of the human cytomegalovirus (HCMV)", "details": "HFF cells, HCMV-luciferase reporter, 72 h; at 57.5 µM; hits give low values", "how_it_was_run": "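After 16 h attachment at 37C, HFF cells received test compound and HCMV-luciferase (1 PFU/cell); reporter luminescence read 72 h later, data normalized against buffer-only and known inhibitor Salinomycin.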"}
{"smiles": "O=C(Nc1ccccc1Br)c1cc(CN2CCCC2)on1", "activity change, negative = inhibition": "27.2%"}
{"smiles": "CCNS(=O)(=O)c1ccc(NC(=O)CSc2nc(-c3ccco3)cc(C(F)(F)F)n2)cc1", "activity change, negative = inhibition": "19.7%"}
{"smiles": "CCOc1cccc(=NC2CCCCC2)c2c(C)[nH]c(C)c12", "activity change, negative = inhibition": "-110% (active)"}
{"smiles": "CC(C)OC(=O)c1ccc(COc2ccc3ccc(=O)oc3c2)o1", "activity change, negative = inhibition": "-15.4%"}
{"smiles": "O=C(NCC(c1cccnc1)N1CCc2ccccc21)c1cccc(C(F)(F)F)c1", "note": "(stereo not given)", "activity change, negative = inhibition": "-36.7%"}
{"smiles": "CC(C)c1ccc(NC(=O)c2ccc(Cn3nc(N4CCN(c5ccccc5)CC4)ccc3=O)o2)cc1", "activity change, negative = inhibition": "-19.5%"}
{"smiles": "O=C(NC1CCCC1)C(c1ccco1)N(C(=O)c1csnn1)c1ccccc1", "note": "(stereo not given)", "activity change, negative = inhibition": "13.9%"}
{"smiles": "CC1(C(=O)NS(=O)(=O)c2cccs2)CCN1C(=O)Cc1ccc(-c2ccccc2)cc1", "note": "(stereo not given)", "activity change, negative = inhibition": "-1.93%"}
{"smiles": "CCn1c(CN2C(=O)CSc3ccccc32)n[nH]c1=S", "activity change, negative = inhibition": "-8.44%"}
{"smiles": "CCc1ccc(CN(Cc2ccco2)C(=O)c2ccccc2Cl)cc1", "activity change, negative = inhibition": "33.9%"}
{"smiles": "CN(C)c1cccc(C(=O)Nc2nc3ccc(S(=O)(=O)NC(C)(C)C)cc3s2)c1", "activity change, negative = inhibition": "-29.3%"}
{"smiles": "O=C(CC1Oc2ccccc2NC1=O)NCc1ccc(F)cc1", "note": "(stereo not given)", "activity change, negative = inhibition": "-9.67%"}
{"smiles": "CSc1nnc(NC(=O)c2nc(S(=O)(=O)Cc3ccc(C)cc3)ncc2Cl)s1", "activity change, negative = inhibition": "-102% (active)"}
{"smiles": "CCN(CC)c1ccc(NS(=O)(=O)c2cc(-c3cc(C)no3)ccc2C)c(C)c1", "activity change, negative = inhibition": "0%"}
{"smiles": "COc1ccc(N(CC(=O)NCCc2ccc(Cl)cc2)S(=O)(=O)c2c(C)nn(C)c2C)cc1", "activity change, negative = inhibition": "-14.4%"}
{"smiles": "O=C(NCCCN1CCCC1=O)C(=O)NCC1OCCN1S(=O)(=O)c1ccc(Br)cc1", "note": "(stereo not given)", "activity change, negative = inhibition": "-19.1%"}
{"smiles": "Nc1ncc(S(=O)(=O)Nc2ccc(OC(F)(F)F)cc2)cn1", "activity change, negative = inhibition": "4.7%"}
{"smiles": "COc1ccc(NC(=O)c2sc(=O)n(Cc3ccc(S(=O)(=O)N(C)C)cc3)c2C)cc1", "activity change, negative = inhibition": "-0.573%"}
{"smiles": "O=C(NCCc1ccccc1)c1cnc2sc(N3CCCC3)nn2c1=O", "activity change, negative = inhibition": "-22.6%"}
{"smiles": "O=C(/C=C/c1ccc(OCc2c(F)cccc2Cl)cc1)N1CCOCC1", "activity change, negative = inhibition": "-85.8% (active)"}
{"smiles": "CCOC(=O)C1CCN(c2nc3c(S(=O)(=O)c4ccc(CC)cc4)nnn3c3ccc(Cl)cc23)CC1", "activity change, negative = inhibition": "10.1%"}
{"smiles": "N#CCCN(CCC#N)c1nnc(-c2ccccc2)s1", "activity change, negative = inhibition": "3.02%"}
{"smiles": "O=C(CSc1ccc(-c2ccc(F)cc2)nn1)Nc1ccc2c(c1)OCCO2", "activity change, negative = inhibition": "16.6%"}
{"smiles": "COc1ccc(C2=NC3(CCCCC3)N(CC(=O)Nc3ccc(C(C)C)cc3)C2=O)cc1", "activity change, negative = inhibition": "-14.7%"}
{"smiles": "COc1ccc(-c2ccc(=O)n(CC(=O)Nc3ccc(Br)cc3F)n2)cc1", "activity change, negative = inhibition": "-10.5%"}
{"smiles": "CCCCN1CCNC1=S", "activity change, negative = inhibition": "47%"}
{"smiles": "Cc1ccc2onc(CC(=O)N3CCN(c4ccc(Cl)cc4)CC3)c2c1", "activity change, negative = inhibition": "-15.9%"}
{"smiles": "COc1ccc(-c2cc(-c3nc(-c4cc(OC)c(OC)c(OC)c4)no3)[nH]n2)c(OC)c1", "activity change, negative = inhibition": "-68.8% (active)"}
{"smiles": "CCOc1ccc(CNC(=O)c2ccc(CS(=O)c3ccccc3)o2)cc1", "note": "(stereo not given)", "activity change, negative = inhibition": "-3.55%"}
{"smiles": "CC(Sc1nnc(C2CC2)n1C1CC1)C(=O)Nc1ccc(C(N)=O)cc1", "note": "(stereo not given)", "activity change, negative = inhibition": "36.3%"}
{"smiles": "Cc1cccc(NC(=O)N2CCC(CN3CCc4ccccc4C3)CC2)c1C", "activity change, negative = inhibition": "7.59%"}
{"smiles": "Cc1ccc(Nc2nc(CSc3nnc(-c4ccncc4)n3-c3ccccc3C)cs2)cc1", "activity change, negative = inhibition": "-86.5% (active)"}
{"smiles": "CCCc1nc2scc(-c3ccc(C)cc3)c2c(=O)n1N", "activity change, negative = inhibition": "-13.5%"}
{"smiles": "O=C(NNC(=O)c1cccc(S(=O)(=O)Nc2ccc(Cl)cc2)c1)c1ccc(=O)[nH]c1", "activity change, negative = inhibition": "24%"}
{"smiles": "CCCCNC(=O)C1CCCN(c2nnc(C)c3c(C)n(-c4ccc(Cl)cc4)nc23)C1", "note": "(stereo not given)", "activity change, negative = inhibition": "-6.23%"}
{"smiles": "Cc1oc2ccc(O)c(CN3CCCCC3)c2c1C(=O)Nc1cccc(C(F)(F)F)c1", "activity change, negative = inhibition": "-76.5% (active)"}
{"smiles": "Cn1cc(-c2ccccc2)cc(C#N)c1=O", "activity change, negative = inhibition": "-1.91%"}
{"smiles": "Cc1ccccc1Cn1nc(C)c(NC(=O)C(F)(F)F)c1C", "activity change, negative = inhibition": "-69.7% (active)"}
{"smiles": "COc1cccc(Nc2nc3ccccc3c3nncn23)c1", "activity change, negative = inhibition": "15%"}
{"smiles": "O=C1c2ccccc2C(=O)N1CCOc1ccc(F)cc1", "activity change, negative = inhibition": "-3.7%"}
{"smiles": "CCc1ccc(NC(=O)c2cc(S(=O)(=O)NC3CCCCCC3)ccc2F)cc1", "activity change, negative = inhibition": "-39.6%"}
{"smiles": "CCOc1ccc(NC(=O)CC2C(=O)N(c3cccc(OC)c3)C(=O)N2C2CCCCC2)cc1", "note": "(stereo not given)", "activity change, negative = inhibition": "7.53%"}
{"smiles": "Cc1cc(Br)ccc1NC(=O)Cn1cnc2sc(C)c(S(=O)(=O)N3CCN(C)CC3)c2c1=O", "activity change, negative = inhibition": "0.161%"}
{"smiles": "COc1ccc(NC(=O)CCNC(=O)Cn2ccc3ccccc3c2=O)c(OC)c1", "activity change, negative = inhibition": "-21.8%"}
{"smiles": "Cc1ccc2c(=O)cc(C(=O)Nc3sc4c(c3C(=O)NCc3cccnc3)CCCC4)oc2c1", "activity change, negative = inhibition": "-0.307%"}
{"smiles": "Nc1[nH]c(=S)nc2nc(-c3ccccc3)c(-c3ccccc3)nc12", "activity change, negative = inhibition": "-3.08%"}
{"smiles": "COc1cc(C(=O)Nc2ccc(-n3c(C)nc4ccccc4c3=O)cc2)cc(OC)c1OC", "activity change, negative = inhibition": "-1.41%"}
{"smiles": "CCC1(CC)NC(=O)N(CC(=O)OCC(=O)c2cc(C)c(C)cc2C)C1=O", "activity change, negative = inhibition": "-15.3%"}
{"smiles": "CCCOc1ccccc1C1CC(=O)Nc2cc3c(cc21)OCO3", "note": "(stereo not given)", "activity change, negative = inhibition": "-61.8% (active)"}
{"smiles": "CC(C)NC(=O)c1ccccc1S(=O)c1ccccc1C#N", "note": "(stereo not given)", "activity change, negative = inhibition": "-72.2% (active)"}
{"smiles": "Cc1cc(=O)oc2cc(OC(C)C(=O)Nc3ccc(N4CCOCC4)cc3)ccc12", "note": "(stereo not given)", "activity change, negative = inhibition": "5.98%"}
{"smiles": "O=C(/C(=C/c1cccc(Cl)c1)c1nc2ccccc2[nH]1)c1ccccc1", "activity change, negative = inhibition": "-99.6% (active)"}
{"smiles": "COc1ccc(OCC(=O)Nc2cc(C)c(Cl)cc2OC)c([N+](=O)[O-])c1", "activity change, negative = inhibition": "-64.3% (active)"}
{"smiles": "CCOc1ccc(NC(=O)c2cc(S(=O)(=O)N3CCCC3)c[nH]2)cc1", "activity change, negative = inhibition": "-31.5%"}
{"smiles": "Cc1cccc(C(=O)Nc2ccc(-c3nc4ncccc4o3)cc2C)c1", "activity change, negative = inhibition": "24.6%"}
